From PubChem BioAssay AID1159580 (chemical genetic matrix, 2015)
Several values for one entry are separate records, joined by “and”; a condition that tells them apart may be missing. Equal entries are not always repeated. Hit rate of the full screen: of about 5,500 compounds, about 2,000 (36%) were called active. Inconclusive results (about 18%) are left out. No stated cut-off is given here; in the data, active means normalized growth mostly below about 0.91 (no sharp cut-off); inconclusive means no clear call, values can overlap the other calls; inactive means mostly above about 0.92. The list shows a part of the results.

Experiment: chemical genetic growth profiling, strain panel (AID 1159580);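 further: tested at 20 µM; growth read once vehicle control cultures reached saturation at 30 °C; 1 = growth at the plate median or of vehicle wells; lower values mean less growth of the strain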
Conditions: S. cerevisiae deletion strains, growth OD

Measured: normalized growth

Clc1ccc(COC(Cn2ccnc2)c2ccc(Cl)cc2Cl)c(Cl)c1 (configuration not stated)
active: locus YAL013W, strain DEP1, hits give low values 0.0568 | locus YAL021C, strain ccr4, hits give low values 0.0668 | locus YAL026C, strain drs2, hits give low values 0.0674 | locus YAL030W, strain snc1, hits give low values 0.0581 | locus YBL061C, strain skt5, hits give low values 0.0608 | locus YBR009C, strain hhf1, hits give low values 0.0655 | locus YBR021W, strain FUR4, hits give low values 0.0874 | locus YBR023C, strain chs3, hits give low values 0.0682 | locus YBR171W, strain sec66, hits give low values 0.0803 | locus YBR229C, strain ROT2, hits give low values 0.0268 | locus YBR231C, strain swc5, hits give low values 0.0764 | locus YBR279W, strain paf1, hits give low values 0.0803 | locus YCL011C, strain gbp2, hits give low values 0.0572 | locus YCL016C, strain dcc1, hits give low values 0.0647 | locus YCL029C, strain bik1, hits give low values 0.0612 | locus YCL061C, strain MRC1, hits give low values 0.065 | locus YCL069W, strain vba3, hits give low values 0.0638 | locus YCR088W, strain abp1, hits give low values 0.0654 | locus YDL005C, strain med2, hits give low values 0.0803 | locus YDL035C, strain GPR1, hits give low values 0.0505 | locus YDL040C, strain nat1, hits give low values 0.0613 | locus YDL074C, strain BRE1, hits give low values 0.0763 | locus YDL101C, strain DUN1, hits give low values 0.0503 | locus YDL134C, strain PPH21, hits give low values 0.0516 | locus YDL185W, strain tfp1, hits give low values 0.0554 | locus YDL192W, strain arf1, hits give low values 0.0597 | locus YDR001C, strain nth1, hits give low values 0.0613 | locus YDR069C, strain doa4, hits give low values 0.065 | locus YDR101C, strain arx1, hits give low values 0.0587 | locus YDR137W, strain rgp1, hits give low values 0.111 | locus YDR150W, strain NUM1, hits give low values 0.0575 | locus YDR159W, strain sac3, hits give low values 0.0885 | locus YDR162C, strain NBP2, hits give low values 0.0451 | locus YDR195W, strain ref2 0.126 | locus YDR297W, strain sur2, hits give low values 0.0574 | locus YDR318W, strain mcm21, hits give low values 0.0643 | locus YDR334W, strain swr1, hits give low values 0.0662 | locus YDR335W, strain msn5, hits give low values 0.0617 | locus YDR388W, hits give low values 0.056 | locus YDR392W, strain spt3, hits give low values 0.101 | locus YDR502C, strain sam2, hits give low values 0.0624 | locus YEL003W, strain gim4, hits give low values 0.0564 | locus YEL037C, strain rad23, hits give low values 0.0601 | locus YEL061C, strain CIN8 (second series), hits give low values 0.0638 | locus YEL061C, strain CIN8, hits give low values 0.0482 | locus YER015W, strain faa2, hits give low values 0.0604 | locus YER016W, strain bim1, hits give low values 0.0607 | locus YER110C, hits give low values 0.0744 | locus YER111C, strain swi4, hits give low values 0.0809 | locus YER155C, strain BEM2 (second series), hits give low values 0.0947 | locus YER155C, strain BEM2, hits give low values 0.0667 | locus YER167W, strain BCK2, hits give low values 0.0577 | locus YFR010W, strain ubp6, hits give low values 0.0709 | locus YGL078C, strain dbp3, hits give low values 0.0696 | locus YGL086W, strain mad1, hits give low values 0.0583 | locus YGL167C, strain pmr1, hits give low values 0.0799 | locus YGL173C, strain kem1, hits give low values 0.072 | locus YGL227W, strain vid30, hits give low values 0.067 | locus YGL240W, strain doc1, hits give low values 0.0883 | locus YGL248W, strain PDE1, hits give low values 0.0461 | locus YGL253W, strain hxk2, hits give low values 0.0558 | locus YGR078C, strain PAC10, hits give low values 0.0558 | locus YGR135W, strain pre9, hits give low values 0.0676 | locus YGR229C, strain SMI1, hits give low values 0.0622 | locus YGR252W, strain gcn5, hits give low values 0.155 | locus YHR013C, strain ard1, hits give low values 0.106 | locus YHR027C, strain rpn1, hits give low values 0.0625 | locus YHR030C, strain SLT2, hits give low values 0.0509 and 0.102 | locus YHR079C, strain IRE1 (second series), hits give low values 0.0623 | locus YHR079C, strain IRE1, hits give low values 0.124 | locus YHR094C, strain hxt1, hits give low values 0.0654 | locus YHR129C, strain ARP1, hits give low values 0.0576 | locus YHR142W, strain chs7, hits give low values 0.0767 | locus YHR200W, strain rpn10, hits give low values 0.0606 | locus YIL066C, strain RNR3, hits give low values 0.0442 | locus YIL073C, strain SPO22, hits give low values 0.115 | locus YIL125W, strain kgd1, hits give low values 0.0693 | locus YIR030C, strain dcg1, hits give low values 0.0593 | locus YJL092W, strain hpr5, hits give low values 0.061 | locus YJL095W, strain BCK1 (second series), hits give low values 0.059 | locus YJL095W, strain BCK1, hits give low values 0.0515 and 0.106 | locus YJL115W, strain asf1, hits give low values 0.0748 | locus YJL129C, strain trk1, hits give low values 0.0933 | locus YJL134W, strain LCB3, hits give low values 0.0457 | locus YJL154C, strain vps35, hits give low values 0.062 | locus YJL164C, strain tpk1, hits give low values 0.0667 | locus YJL166W, strain qcr8, hits give low values 0.0609 | locus YJL168C, strain set2, hits give low values 0.0574 | locus YJL187C, strain SWE1 (second series), hits give low values 0.0406 | locus YJL187C, strain SWE1, hits give low values 0.0602 | locus YJR043C, strain POL32, hits give low values 0.0602 | locus YJR066W, strain TOR1, hits give low values 0.0025
